High-throughput results as filed in PubChem.
Compounds with a hit are over-represented: about 9.5% of the library has one in this group of screens.
HPGD inh – qHTS Assay for Inhibitors of HPGD (15-Hydroxyprostaglandin Dehydrogenase); 150,000 compounds, 4.3% hits; Potency, µM, for inactives: top-dose activity change, negative = inhibition, hits mostly inhibitors; AID 894, 2007; purified HPGD, NADH fluorescence kinetic, PGE2 substrate; 15-hydroxyprostaglandin dehydrogenase [NAD(+)] (Homo sapiens), P15428; active = well fitted inhibition curve with a large enough effect, not every such curve was filed as active; inconclusive = small, poorly fitted or top-dose-only effect, or another doubt; inactive = no such curve, though single readings can be large or run the other way
Target sequence (P15428 whole entry, looked up): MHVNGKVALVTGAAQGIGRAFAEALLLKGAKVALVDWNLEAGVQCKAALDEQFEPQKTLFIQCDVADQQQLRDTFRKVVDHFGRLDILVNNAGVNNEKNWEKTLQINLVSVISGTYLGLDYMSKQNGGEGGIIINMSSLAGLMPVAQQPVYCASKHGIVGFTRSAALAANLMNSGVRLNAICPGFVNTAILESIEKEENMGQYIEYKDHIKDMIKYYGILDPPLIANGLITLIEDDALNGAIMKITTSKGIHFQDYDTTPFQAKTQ
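NADH formation kinetics: reaction with 30 uM PGE2 and 1 mM NAD+ (final), 20 nM enzyme, Tris-HCl pH 8 with Tween 20, after 15 min compound preincubation at room temperature. Fluorescence change, last versus first of five reads.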
Tau fluor counter – Counterscreen qHTS for Inhibitors of Tau Fibril Formation, Fluorescence Polarization; Potency, µM (highest dose often 57.7 µM), for inactives: at the top dose activity change, negative = decrease; 280,000 compounds, 0.93% hits; AID 1463, 2008; tau K18 P301L Alexa594 fluorescence, heparin fibrillization; note: nearly all actives have a fitted effect of over 55% in size
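Human K18 P301L tau (15 uM unlabeled plus 0.24 uM Alexa 594-labeled, final) in 100 mM sodium acetate pH 7 was mixed with compound and 20 uM heparin and incubated 6 hr at 37 C.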
Tau fibril FP – qHTS for Inhibitors of Tau Fibril Formation, Fluorescence Polarization. Microtubule-associated protein tau (Homo sapiens), P10636. K18 P301L tau heparin fibrillization, Alexa594 FP, 6 h. Potency, µM (series often up to 57.7 µM), without a hit: at the top dose activity, negative = inhibition, most hits filed as inhibitors. 280,000 compounds, 0.39% hits. AID 1468, 2008; note: nearly all actives have a fitted effect of over 55% in size
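Read-out: fluorescence polarization of Alexa 594-labeled tau (0.24 uM), 555 nm excitation, 632 nm emission. Mixtures held 15 uM unlabeled K18 P301L, compound and 20 uM heparin, pH 7 acetate buffer, incubated 6 hr at 37 C.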
ALDH1A1 block – qHTS Assay for Inhibitors of Aldehyde Dehydrogenase 1 (ALDH1A1); Aldehyde dehydrogenase 1A1 (Homo sapiens), P00352; Purified ALDH1A1, NADH fluorescence, propionaldehyde substrate; Potency, µM (highest dose often 75.3 µM), for the others: top-dose activity, negative = inhibition, most hits filed as inhibitors; 220,000 compounds, 7.3% hits; AID 1030, 2008; active = well fitted inhibition curve with a large enough effect, not every such curve was filed as active; inconclusive = small, poorly fitted or top-dose-only effect, or another doubt; inactive = no such curve, though single readings can be large or run the other way;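 note: plate controls were no enzyme wells and a reference inhibitor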
Tau fibril ThT – qHTS for Inhibitors of Tau Fibril Formation, Thioflavin T Binding; recombinant tau K18 P301L, heparin-induced fibrillization, ThT fluorescence; 270,000 compounds, 2.1% hits; Potency, µM (series often up to 57.4 µM), for inactives: at the top dose activity, negative = inhibition, actives largely listed as inhibitors; AID 1460, 2008; note: nearly all actives have a fitted effect of over 55% in size
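Fibril formation assay: tau K18 P301L at 15 uM with trace Alexa 594 label, heparin inducer 20 uM, pH 7 sodium acetate buffer, 37 C for 6 hr; endpoint ThT signal.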
NPSR antag – qHTS Assay for Antagonists of the Neuropeptide S Receptor: cAMP Signal Transduction | Q6W5P4 | CHO-NPSR cells, cAMP TR-FRET, antagonist mode | Potency, µM (titrated, usually from 38.3 µM), inactives show at the highest dose activity change, negative = inhibition, hits mostly inhibitors | 220,000 compounds, 1% hits; note: nearly all actives have a fitted effect of over 50% in size
Target sequence (Q6W5P4 whole entry, looked up): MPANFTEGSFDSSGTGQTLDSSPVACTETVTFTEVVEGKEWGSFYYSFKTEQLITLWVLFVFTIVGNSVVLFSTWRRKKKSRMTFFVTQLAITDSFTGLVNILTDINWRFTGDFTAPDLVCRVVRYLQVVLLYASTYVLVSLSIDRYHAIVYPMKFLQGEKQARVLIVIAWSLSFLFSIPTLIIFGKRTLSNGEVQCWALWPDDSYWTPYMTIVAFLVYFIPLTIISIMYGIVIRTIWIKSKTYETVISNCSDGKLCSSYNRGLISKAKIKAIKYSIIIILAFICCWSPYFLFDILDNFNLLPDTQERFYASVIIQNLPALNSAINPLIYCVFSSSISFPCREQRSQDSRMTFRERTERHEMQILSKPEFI
The depositor's hits bear a star; ? = inconclusive; · = not tested or not shown; [ ] = remark or other dose. Unless noted, calls come from the whole dose curve; as a rule, active = well fitted curve in the direction sought with a large enough effect; inconclusive = small, poorly fitted or top-dose-only effect, or another doubt; inactive = no such curve, though single readings can be large; an effect the other way counts as inactive or inconclusive. Unless noted, % is set by controls: 0 for no effect and ±100 for the full control effect; potency is the fitted concentration of half-maximal effect.

SMILES | HPGD inh | Tau fluor counter | Tau fibril FP | ALDH1A1 block | Tau fibril ThT | NPSR antag
COC(=O)C1=C(C(=O)c2ccccc2)C(c2cccs2)n2nnnc2N1 (stereo not given) | -6.5% | -6.3% | -0.1% | 22.4µM* | -7.0% | -23.3%[46.1 µM]
COc1ccc(/C=C2\COc3ccccc3C2=O)cc1OC | ? | 6.8% | 1.9% | ? | ? | 12.3%
O=C(CCN1CCCCC1)c1csc2ccccc12 | -13.1% | · | · | 0.141µM* | · | ·
Cc1ccccc1N=C/C=C1/C=C(c2ccccc2)OC(C)(C)O1 | -19.0% | -2.7% | 6.8% | 2.24µM* | ? | -15.8%[46.1 µM]
O=C(N/N=C/C=C/c1ccccc1[N+](=O)[O-])c1cc(-c2cccnc2)nc2ccccc12 | -5.2% | ? | 8.4% | 14.1µM* | -15.0% | -2.8%
COc1ccc(-n2cccc2/C=C/[N+](=O)[O-])cc1 | 35.5µM* | -12.1% | -1.8% | ? | ? | -24.6%
CCN(CC)S(=O)(=O)c1ccc2c(c1)[nH]c(=S)n2CC | · | -5.1% | 4.4% | 17.8µM* | -6.3% | -2.3%
CCOc1ccccc1NC(=O)C(OC(=O)c1ccc(CC)cc1)c1ccccc1 (stereo not given) | -3.8% | -11.4% | -1.6% | ? | -4.6% | -34.8%
NC(=O)c1ccsc1N | · | -24.9% | 31.6µM* | ? | 20µM* | -1.9%
CCOC(=O)CNC(=O)N1CCCC(CNS(=O)(=O)c2cccs2)C1 (stereo not given) | · | -4.6% | 3.5% | -7.2% | -2.2% | -20.0%
CCc1ccc(OCc2nc(-c3ccccn3)no2)c(Br)c1 | 28.2µM* | -27.1% | 5.6% | -0.1% | ? | -0.9%[46.1 µM]
O=C(CCc1nnc(-c2ccccc2)o1)NC1CCCCC1 | · | -0.8% | 1.3% | 1.0% | -7.1% | -26.9%
O=C(CCN1C(=O)c2ccccc2C1=O)N1CCCCCC1 | 15.8µM* | 5.2% | -4.7% | 20µM* | -1.2% | -6.0%[46.1 µM]
Cc1ccc2nc(-c3ccc(-c4ccccn4)s3)cn2c1 | · | -7.5% | -5.7% | · | ? | -26.0%
COc1ccc(C(=O)NCC(c2ccc(N(C)C)cc2)N2CCc3ccccc32)cc1 (stereo not given) | · | ? | ? | · | 15.8µM* | ·
COc1ccc(-c2cc(C(F)(F)F)nc(SCC(=O)N3CCCCC3)n2)cc1 | · | -1.6% | -9.3% | · | 3.7% | ·
N#Cc1nc(COc2ccccc2F)oc1NCCc1ccccc1 | 12.6µM* | -28.9% | 3.2% | -10.4% | ? | -15.9%[46.1 µM]
CCS(=O)(=O)CCSc1nc2ccccc2o1 | -6.8% | -4.1% | -5.2% | 3.8% | -7.3% | -1.1%[46.1 µM]
Cc1cc(/C=N/N2CCN(C)CC2)c(C)n1-c1ccccc1F | · | -13.1% | -7.1% | 11.2µM* | ? | 9.5%
O=C(CN1C(=O)CCc2cc(S(=O)(=O)N3CCOCC3)ccc21)NCc1ccccc1 | · | 2.3% | -0.4% | · | -0.3% | ·
C#CCNC(=O)C1=C[C@H](c2ccc(C(F)(F)F)cc2)C[C@H](OCc2ccc(CO)cc2)O1 | · | -14.1% | 9.1% | 28.2µM* | ? | 37.3%
COc1cccc(C2SCC(=O)N2c2ccc(C)cc2)c1OC (stereo not given) | -6.0% | 4.9% | 3.7% | 14.1µM* | -2.0% | 0.8%
COc1cc2c(cc1NC(=O)c1cccc([N+](=O)[O-])c1)oc1ccccc12 | -24.8% | -6.4% | -2.2% | 3.4% | -7.6% | 10µM*
COCCNC(=O)C(c1cccnc1)N(Cc1ccc(C)cc1)C(=O)Cn1nnc2ccccc21 (stereo not given) | · | 5.8% | 0.7% | 4.3% | 0.3% | -8.6%
Cc1ccccc1-c1nnc(SCC(=O)N(C)C2CCCCC2)o1 | · | 0.6% | ? | · | 0.9% | ·
SMILES | HPGD inh | Tau fluor counter | Tau fibril FP | ALDH1A1 block | Tau fibril ThT | NPSR antag
O=S(=O)(c1cnc[nH]1)N1CCc2ccccc21 | -0.5% | ? | 13.7% | 20µM* | ? | -20.8%[46.1 µM]
CC(=O)OC(C(=O)NC1CCCCC1)c1ccc(Cl)cc1 (stereo not given) | -5.9% | -9.3% | -7.2% | 6.4% | -3.8% | -3.9%[46.1 µM]
O=C(CSc1nnc(-c2ccccc2O)o1)N1CCc2ccccc2C1 | -26.7% | ? | -3.9% | 22.4µM* | -25.3% | -19.2%[46.1 µM]
CC(=O)n1c2ccccc2c2nc(NC(C)C)sc21 | -6.7% | -25.8% | ? | ? | 22.4µM* | -7.3%[46.1 µM]
Cc1cc2nc(CS(=O)(=O)c3ccccc3)cc(=O)n2[nH]1 | · | 1.1% | 6.7% | 10.7% | 2.3% | 13.1%
COc1ccc(NC(=O)c2c(C)oc3ccc(O)c(CN4CCCC(C)C4)c23)cc1 (stereo not given) | · | -13.6% | -2.2% | · | -9.6% | ·
NNC(=O)c1ccc(N2CCc3ccccc32)c([N+](=O)[O-])c1 | · | ? | 10.1% | 1.58µM* | 14.1µM* | -20.6%
O=C(Nc1cccc(-c2csc(Nc3ccc(Cl)cc3)n2)c1)c1ccccc1 | · | 14.1µM*[quencher] | -11.9% | · | 14.1µM* | -50.2%
CCOC(=O)c1cnc2ccc(Br)cc2c1NCCN1CCOCC1 | · | -2.6% | 0.4% | · | -6.4% | ·
Cc1ccsc1C1C2=C(CCCC2=O)Nc2ncnn21 (stereo not given) | -23.3% | 1.4% | 5.7% | ? | -0.7% | -10.6%[46.1 µM]
Cc1cc(C)cc(NC(=O)CN2C(=O)c3ccccc3Sc3ccc(C(=O)N4CCCC4)cc32)c1 | · | -12.2% | -2.7% | · | -14.8% | ·
COC(c1ccccc1Br)C(C)/C=C/CCO (stereo not given) | · | 9.5%[11.6 µM] | 3.4%[11.6 µM] | 3.16µM* | 4.2%[11.5 µM] | ·
COc1ccc(N=Cc2ccc[nH]2)cc1 | -6.6% | -11.2% | -4.9% | ? | -11.1% | -3.9%[46.1 µM]
COc1ccc(NC2=NC(=S)N(c3ccccc3C)C23CCCCC3)cc1 | -12.0% | -11.9% | 9.8% | -12.7% | -13.7% | -9.4%[46.1 µM]
